Shiga inhibitor: Shiga toxin inhibition. hit rate 9.2% among 290,000. Vero cells, Shiga toxin protein synthesis inhibition reporter. inhibition, % at 38.7 µM. AID 2315; in the data active = inhibition mostly above about 28%, no sharp cut-off; inactive = mostly below about 43%; also: 0% is about no effect
CHX counter: affects cycloheximide protein synthesis inhibition readout, counter-screen; AID 2314; hit rate 12% among 300,000; cell reporter, cycloheximide protein synthesis inhibition counterscreen; max response, %; in the data active = max response mostly above about 13%, no sharp cut-off; inactive = mostly below about 14%; also: read at 38.3 µM for the half of the compounds with a filed dose; 0% is about no effect
Giardia FBPA inh-1: inhibitors of Giardia lamblia fructose-1,6-bisphosphate aldolase | A8B2U2 | purified Giardia FBPA | Potency, µM (titrated, usually from 59.6 µM), for inactives: at the highest dose activity, negative = inhibition, actives largely listed as inhibitors | hit rate 0.71% among 290,000; also: potency is read from the fitted curve at half-maximal effect; % is scaled to controls: 0 for no effect and ±100 for the full control effect; nearly all actives have a fitted effect of over 55% in size
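Giardia FBPA (40 nM reagent) was preincubated 10 min at RT with compound (up to 57.5 uM final), then substrate plus GAPDH/TPI/NAD/arsenate coupling system with diaphorase/resazurin was added; resorufin fluorescence (525/598 nm) was read after 20 min.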
Sm TGR inh: S. mansoni TGR enzyme inhibition. purified TGR, DTNB reduction, TNB absorbance 405 nm. Q962Y6. Potency, µM (doses to about 114 µM), without a hit: at the top dose activity change, negative = inhibition, usual class: inhibitors. hit rate 3% among 360,000; also: potency is read from the fitted curve at half-maximal effect; % is scaled to controls: 0 for no effect and ±100 for the full control effect; nearly all actives have a fitted effect of over 60% in size
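First, TGR (20 nM dispensed) and NADPH were mixed with compound. Second, a 15 min room-temperature incubation followed. Third, further NADPH and then DTNB were added to start the reaction. Finally, TNB absorbance was monitored kinetically.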
LmPK inh: blocks Leishmania mexicana pyruvate kinase activity; Q27686; purified LmPK, Kinase-Glo ATP luminescence, 1 h; Potency, µM (doses to about 57.5 µM), without a hit: at the top dose activity change, negative = inhibition, most hits filed as inhibitors; hit rate 0.37% among 290,000; also: potency is read from the fitted curve at half-maximal effect; % is scaled to controls: 0 for no effect and ±100 for the full control effect
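In 50 mM imidazole pH 7.2 with 7 mM MgCl2, LmPK (0.1 nM) turned over PEP (0.5 mM) and ADP (0.1 mM) for 1 h at room temperature. Luciferase read-out of ATP.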
Tb PYK inh: inhibitors of Trypanosoma brucei pyruvate kinase; Potency, µM (doses to about 76.8 µM), without a hit: top-dose activity, negative = inhibition, most hits filed as inhibitors; TbPYK enzyme, Kinase-Glo Plus ATP luminescence, 45 min; Q57TT1; AID 624173; hit rate 0.12% among 410,000; also: potency is read from the fitted curve at half-maximal effect; % is scaled to controls: 0 for no effect and ±100 for the full control effect; nearly all actives have a fitted effect of over 50% in size
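Glycolytic pyruvate kinase of T. brucei was incubated with substrate, test compound and 130 uM ADP for 45 minutes at room temperature. Luminescent Kinase-Glo Plus signal was measured after 10 minutes.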
Giardia growth: inhibitors of Giardia lamblia growth; hit rate 5% among 1,500; AID 2785; shares compounds with Giardia FBPA inh-1; Giardia lamblia trophozoite growth inhibition; Potency, µM (doses to about 57.5 µM), for inactives: top-dose activity change, negative = inhibition, usual class: inhibitors;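 also: potency is read from the fitted curve at half-maximal effect; trophozoites exposed to compound for 48 h at 37 °C; % is scaled to controls: 0 for no effect and ±100 for the full control effect; nearly all actives have a fitted effect of over 70% in size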
Mammal cell tox: toxic to mammalian cells in Giardia aldolase counter-screen | shares compounds with Giardia FBPA inh-1 | mammalian cell viability counter-screen, qHTS | Potency, µM (titrated, usually from 57.5 µM), without a hit: at the top dose viability change, negative = toxicity, hits mostly inhibitors | hit rate 4% among 1,500 | AID 2786;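 also: Chinese hamster ovary cells used as mammalian cytotoxicity surrogate; viability measured as cellular ATP by luminescence; potency is read from the fitted curve at half-maximal effect; compound exposure lasted 48 h before reading; % is scaled to controls: 0 for no effect and ±100 for the full control effect; nearly all actives have a fitted effect of over 60% in size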
Giardia FBPA inh-2: confirmation of Giardia fructose-bisphosphate aldolase inhibitors; shares compounds with Giardia FBPA inh-1; purified Giardia aldolase enzyme activity, qHTS; Potency, µM (titrated, usually from 57.5 µM), for the others: at the top dose activity change, negative = inhibition, hits mostly inhibitors; hit rate 5% among 1,500; also: potency is read from the fitted curve at half-maximal effect; % is scaled to controls: 0 for no effect and ±100 for the full control effect; nearly all actives have a fitted effect of over 45% in size
Rabbit aldolase: rabbit FBP aldolase inhibition by Giardia aldolase hits; shares compounds with Giardia FBPA inh-1; hit rate 4% among 1,500; Potency, µM (top dose mostly 57.5 µM), inactives show top-dose activity, negative = inhibition, hits mostly inhibitors; AID 2794; Rabbit muscle FBPA enzyme inhibition, selectivity counter-screen; also: potency is read from the fitted curve at half-maximal effect; % is scaled to controls: 0 for no effect and ±100 for the full control effect; nearly all actives have a fitted effect of over 60% in size
Target sequence (P00883 whole entry, looked up): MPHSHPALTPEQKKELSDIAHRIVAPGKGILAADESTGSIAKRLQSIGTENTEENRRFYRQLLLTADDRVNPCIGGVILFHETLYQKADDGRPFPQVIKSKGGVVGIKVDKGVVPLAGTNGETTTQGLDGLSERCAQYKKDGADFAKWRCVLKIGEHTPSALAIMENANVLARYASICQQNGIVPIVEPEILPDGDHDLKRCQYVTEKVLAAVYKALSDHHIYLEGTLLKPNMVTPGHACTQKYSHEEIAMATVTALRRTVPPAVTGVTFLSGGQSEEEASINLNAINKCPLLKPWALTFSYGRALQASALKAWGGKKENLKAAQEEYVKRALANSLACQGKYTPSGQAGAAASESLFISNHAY
GAPDH counter: counter-screen for Giardia aldolase inhibitors: GAPDH coupling enzyme | shares compounds with Giardia FBPA inh-1 | GAPDH coupling enzyme counterscreen, biochemical, qHTS | Potency, µM (top dose mostly 57.5 µM), for inactives: at the top dose activity change, negative = inhibition, hits mostly inhibitors | hit rate 6% among 1,500 | AID 2795; also: potency is read from the fitted curve at half-maximal effect; % is scaled to controls: 0 for no effect and ±100 for the full control effect; nearly all actives have a fitted effect of over 55% in size
Numbers without * were called inactive; ? = inconclusive; / = no result shown; [ ] = remark or other dose. The full list was thinned out, with hits kept by preference. Unless noted, calls follow the shape of the dose curve; as a rule, active = well fitted curve in the direction sought with a large enough effect; inconclusive = small, poorly fitted or top-dose-only effect, or another doubt; inactive = no such curve, though single readings can be large; an effect the other way counts as inactive or inconclusive.

SMILES	Shiga inhibitor	CHX counter	Giardia FBPA inh-1	Sm TGR inh	LmPK inh	Tb PYK inh	Giardia growth	Mammal cell tox	Giardia FBPA inh-2	Rabbit aldolase	GAPDH counter
Cc1ccc2c(=O)cc(C(=O)Nc3ccc(S(=O)(=O)N4CCC(C)CC4)cc3)oc2c1C	/	/	/	3%	/	0%	/	/	/	/	/
C[C@@H](C(=O)O)c1cccc(C(=O)c2ccccc2)c1	/	/	10%[21.7 µM]	/	/	-4%	/	/	/	/	/
O=C(Nc1nccs1)c1cc([N+](=O)[O-])ccc1Cl	-4	3	-27%	-25%	-7%	-2%	/	/	/	/	/
COc1ccc(-c2noc(-c3ccc(NC(C)c4ccccc4)c([N+](=O)[O-])c3)n2)cc1OC (stereo not drawn)	/	/	/	-9%	/	2%	/	/	/	/	/
COc1ccccc1NS(=O)(=O)c1cc(NC(=O)c2sccc2C)ccc1N1CCCC1	50	1	14µM*	/	0%	?	-12%[10.4 µM]	-18%	?	?	?
CC(C)N(CC#CCC(O)(c1ccccc1)C1CCCC1)CCO (stereo not drawn)	17	-2	10µM*	-35%	6%	-9%	4%[38.3 µM]	-3%	2%	1%	0%
COC(=O)C(Cc1ccccc1)NC(=O)C(N)CC(=O)O (stereo not drawn)	/	/	-4%	/	/	-1%	/	/	/	/	/
COc1ccc2c(c1)CCc1c(C(=O)Nc3c(C)nn(Cc4ccc(Cl)cc4)c3C)noc1-2	/	/	/	-26%	/	-4%	/	/	/	/	/
Cc1ccc(CN(C(=O)COc2cccc(C)c2C)C2CCS(=O)(=O)C2)o1 (stereo not drawn)	7	-2	/	-4%	4%	-9%	/	/	/	/	/
COc1ccccc1CNC1CCCc2ccccc21 (stereo not drawn)	-11	0	16µM*	-11%	-6%	2%	?	0%	3%	4%	10%
COc1ccc(CNC2CCSc3ccccc32)cc1OC (stereo not drawn)	-3	1	28µM*	2%	-4%	32%	8%[10.4 µM]	25%	1%	4%	3%
S=C(NCCc1ccccc1)Nc1c(Cl)cccc1Cl	14	1	10µM*	-21%	11%	-16%	-10%[38.3 µM]	-30%	?	?	?
O=C(CSc1nnc(NC(=O)C2CC2)s1)NCc1ccco1	8	3	1%	-9%	2%	-2%	/	/	/	/	/
Cc1[nH]c2ccccc2c1/C=N/Nc1nc2ccccc2[nH]1	112*	43*	18µM*	12%	-2%	-5%	-4%[10.4 µM]	-20%	-10%	-6%	-2%
COCc1cc(=O)[nH]c(-c2csc(C)n2)n1	-2	-2	4.5µM*	10%	3%	3%	6%[38.3 µM]	-5%	3%	15%	2%
O=C(/C=C/c1ccco1)NC(=S)Nc1nc(-c2ccc(Cl)cc2)cs1	1	1	1%	-4%	2%	-11%	/	/	/	/	/

Screening data from PubChem BioAssay.
